From PubChem
NPC1 promoter act = qHTS Assay for NPC1 Promoter Activators; Huh7 NPC1 promoter luciferase reporter, 24 h; Potency, µM (highest dose often 9.22 µM), for inactives: top-dose activation, actives largely listed as activators; actives 2.4% (n = 320,000); further: % of control where 0% means no effect; nearly all actives have a fitted effect of over 60% in size
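Luminescence from an NPC1 promoter-driven luciferase reporter in stably transfected Huh7 cells was measured after 24 h compound treatment at 37 °C, followed by 10 min ambient incubation with luciferase detection reagent.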
KinaseGlo FLuc = Counterscreen for Luciferase (Kinase-Glo TM) Inhibition; Kinase-Glo luciferase, ATP luminescence, 8 min; AID 1379, 2008; actives 0.28% (n = 200,000); Luciferin 4-monooxygenase (Photuris pensylvanica), Q27757; Potency, µM (doses to about 38.3 µM), without a hit: at the highest dose activity change, negative = inhibition, usual class: inhibitors; further: on the % scale 0 is the no-effect control and ±100 the full control effect; nearly all actives have a fitted effect of over 60% in size
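Compounds were added to a substrate mix at pH 7.2 (50 mM imidazole, 10 uM ATP, within the enzyme's linear range), followed by Kinase-Glo detection reagent; luminescence was measured after 8 minutes at ambient temperature.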
FLuc counter = qHTS profiling assay for firefly luciferase inhibitor/activator using purifed enzyme and Km concentrations of substrates (counterscreen for miR-21 project) | Luciferin 4-monooxygenase (Photinus pyralis), P08659 | Potency, µM (titrated, usually from 57.5 µM), without a hit: at the highest dose activity change, negative = inhibition, usual class: inhibitors | actives 6.9% (n = 360,000) | purified FLuc, Km substrates, luminescence inhibition;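 further: plate controls were vehicle for no effect and reference inhibitor for full effect; nearly all actives have a fitted effect of over 55% in size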
Target sequence (P08659 whole entry, looked up): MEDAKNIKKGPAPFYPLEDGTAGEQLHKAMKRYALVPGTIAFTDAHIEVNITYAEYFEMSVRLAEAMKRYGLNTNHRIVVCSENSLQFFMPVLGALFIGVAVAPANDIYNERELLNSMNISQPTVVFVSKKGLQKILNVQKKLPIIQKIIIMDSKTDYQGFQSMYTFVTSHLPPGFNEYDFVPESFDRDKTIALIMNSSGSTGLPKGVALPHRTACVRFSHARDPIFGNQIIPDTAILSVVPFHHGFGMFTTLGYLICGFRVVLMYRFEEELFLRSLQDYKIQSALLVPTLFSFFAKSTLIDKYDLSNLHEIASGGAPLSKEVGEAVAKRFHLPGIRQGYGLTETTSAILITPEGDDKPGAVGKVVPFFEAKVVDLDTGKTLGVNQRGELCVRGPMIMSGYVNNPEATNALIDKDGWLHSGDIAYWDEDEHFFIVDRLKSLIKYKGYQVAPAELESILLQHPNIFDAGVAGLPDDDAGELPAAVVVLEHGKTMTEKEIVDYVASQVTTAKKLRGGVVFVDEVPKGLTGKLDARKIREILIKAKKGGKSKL
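Purified P. pyralis luciferase (10nM final) with 10uM D-luciferin and 10uM ATP (Km levels) in 50mM Tris acetate pH 7.5, 10mM Mg acetate, 0.01% Tween-20, 0.05% BSA; qHTS 6-point titration, ~60 µM downward; luminescence read.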
ELG1 genotoxic = qHTS screen for small molecules that induce genotoxicity in human embryonic kidney (HEK293T) cells expressing luciferase-tagged ELG1; HEK293T ELG1-luciferase reporter, luminescence, 16 h; Potency, µM (highest dose often 46 µM), for inactives: at the top dose activity change, positive = activation, actives largely listed as activators; actives 1.3% (n = 330,000); AID 504466, 2011; further: % of control where 0% means no effect; nearly all actives have a fitted effect of over 60% in size
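HEK293T cells expressing luciferase-tagged ELG1 were treated with compound or DMSO for 16 hr at 37°C. Luciferase activity was then read after 30 min with ONE-Glo at room temperature; rising signal flags genetic stress.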
SMN2 splice up = qHTS Assay for Enhancers of SMN2 Splice Variant Expression; Potency, µM (series often up to 46.1 µM), for inactives: at the highest dose activity change, positive = activation, most hits filed as activators; HEK293 SMN2-luciferase splicing reporter, luminescence, 30-36 h; actives 2.8% (n = 210,000); further: % of control where 0% means no effect; nearly all actives have a fitted effect of over 55% in size
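HEK293 cells carry an SMN2 […]–luciferase reporter in which exon 7 inclusion puts luciferase in frame. Cells were plated 10-12 h before compound addition, then incubated 30-36 h at 37C. ONE-Glo luminescence was read; sodium butyrate at 4.5 mM final served as control.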
Rab9 promoter act = qHTS Assay for Rab9 Promoter Activators | Potency, µM (series often up to 9.22 µM), inactives show top-dose activation, negative = inhibition, hits mostly activators | Huh7 Rab9 promoter-luciferase reporter, luminescence, 24 h | actives 2.8% (n = 320,000); further: % of control where 0% means no effect; nearly all actives have a fitted effect of over 60% in size
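Stable Rab9-luc Huh7, 1500 cells/well, 2 h settle; cmpd in DMSO, 24 h, 37 °C/5% CO2; luciferase reagent 10 min RT; luminescence.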
The depositor's hits bear a star; ? = inconclusive; . = no result shown; [ ] = another dose, or the depositor's remark. Most compounds without a hit are left out; they make up all but 7.5% or so of the library. The call rests on the fitted dose curve; in most records, active means well fitted curve in the direction sought with a large enough effect; inconclusive means small, poorly fitted or top-dose-only effect, or another doubt; inactive means no such curve, though single readings can be large; an effect the other way counts as inactive or inconclusive. Potency means the concentration at half of the fitted maximal effect.

SMILES	NPC1 promoter act	KinaseGlo FLuc	FLuc counter	ELG1 genotoxic	SMN2 splice up	Rab9 promoter act
Cc1ccc(NC(=O)CN2C(=O)CSc3ccc(S(=O)(=O)N4CCCC4)cc32)cc1F	.	.	5.0%	.	.	.
Cc1cc(C)cc(NC(=O)CCc2c(C)nn(-c3ccc(N4CCOCC4)nn3)c2C)c1	7.6%	.	15.1µM*	2.7%[9.26 µM]	.	8.4%
C=CCSc1nnc(-c2ccc([N+](=O)[O-])cc2)o1	3.55µM*	0.8%	16.9µM*	?	?	3.98µM*
CCCC(=O)c1ccc(-c2ccccc2)cc1	5.9%	1.3%	16.9µM*	?	?	-0.1%
O=C(O)c1cc(NC(=O)c2ccc3c(c2)C(=O)N(Cc2cccnc2)C3=O)cc(C(=O)O)c1	2.9%	.	1.5%	1.9%	.	2.5%
Cc1cc(NS(=O)(=O)c2ccc(NC(=O)COc3c(C)cc(Br)cc3C)cc2)no1	-3.1%	.	-1.2%	-24.8%	14.7%	-2.3%
CCSc1nnc(NC(=O)[C@H](C)NC(=O)c2ccccc2Cl)s1	0.0%	0.1%	-11.6%	-1.8%	1.8%	-1.3%
CCCCNc1nc(N)nc(-c2cc(Cl)ccc2O)n1	3.55µM*	-0.5%	9.53µM*	?	6.31µM*	2.82µM*
O=C(c1cc(-c2ccccc2)on1)N1CCCCCC1	1.41µM*	.	9.53µM*	2.31µM*	.	3.55µM*
Cc1ccc(-n2nc(C(=O)Nc3ccc(Cl)cn3)c3c4ccccc4n(C)c3c2=O)cc1	.	.	-2.6%	.	-1.0%	.
Cc1ccccc1Cn1c(SCc2ccc(C(=O)NCCc3ccccc3)cc2)nc2ccncc21	.	.	-12.1%	.	-10.9%	.
CCn1c(-c2cccnc2Cl)nc2cc(Cl)c(Cl)cc21	-10.0%	6.0%	?	-1.3%	-15.1%	9.8%
CCCCC(=O)NC1(C(F)(F)F)C(=O)Nc2c1c(=O)[nH]c(=O)n2-c1ccc(C)c(C)c1 (stereo unspecified)	.	.	0.6%	.	4.6%	.
CCOc1ccc(NC(=O)c2ccco2)cc1	0.708µM*	-21.6%	4.78µM*	?	10µM*	0.631µM*
Cc1ccc(NC(CC(=O)c2ccccc2)c2ccc(F)cc2)cc1 (stereo unspecified)	3.1%	-5.9%	-1.0%	-0.7%	8.8%	0.2%
Cc1ccc(NC(=O)/C=C/c2ccc3c(c2)OCO3)nc1	2.51µM*	-1.7%	2.13µM*	?	2.82µM*	2.51µM*
COc1ccc(S(=O)(=O)N(CC(=O)NCCc2ccccc2)c2ccc(Cl)cc2)cc1	.	.	-8.4%	.	-3.9%	.
CCOC(=O)N1CCN(C(=O)CNC(=O)c2nn(-c3ccc(OC)c(Cl)c3)c(=O)c3ccccc23)CC1	6.3%	.	4.78µM*	0.7%	.	19.4%
CCn1c(C)nc2cc(C(=O)NN=Cc3ccccc3OC(F)F)ccc21	.	.	.	15.0%	.	.
O=C(Nc1nc2cc3c(cc2s1)OCCO3)c1ccncc1	2.24µM*	-13.1%	1.69µM*	?	?	1.58µM*
CCOC(=O)/C(C#N)=C\C=C1C=CN(C)C=C1	2.51µM*	-3.7%	9.53µM*	?	15.8µM*	3.55µM*
Cn1c(COc2ccccc2Br)nc2ccccc21	2.51µM*	.	6.75µM*	10.3µM*	.	?
CCC(=O)Nc1ccc(NC(=O)c2cccc(OC)c2)nc1	?	-7.3%	10.7µM*	?	11.2µM*	2.24µM*
Cc1cc(C)c(NC(=O)CSc2nc3nc(C)cc(C)n3n2)c(C)c1	.	.	-5.3%	.	-0.8%	.
Cc1c(CCC(=O)N2CCC[C@H]2C(=O)O)c(=O)oc2cc3oc4c(c3cc12)CCCC4	18.5%	.	12µM*	?	.	-4.4%
SMILES	NPC1 promoter act	KinaseGlo FLuc	FLuc counter	ELG1 genotoxic	SMN2 splice up	Rab9 promoter act
CC[n+]1cccc(-c2nc3ccccc3s2)c1	0.7%	1.2%	26.9µM*	4.2%	-19.8%	-1.1%
Cc1ccc(Nc2nc(Cl)nc(NC(C)(C)C)n2)cc1	?	.	12µM*	?	.	21.0%
C/C(=N/NC(=O)c1ccco1)c1cccc(NC(=O)c2ccc(C)s2)c1	22.5%	-5.6%	4.78µM*	12.8%	?	27.1%
Cc1[nH]c(C)c2c(=O)n(-c3ccccc3)ncc12	17.6%	-3.4%	?	20.6µM*	-0.4%	?
O=C(Cc1cccc2ccccc12)Nc1cccnc1	-2.9%	-4.2%	3.7%	8.5%	-16.4%	-4.2%
COc1cccc(CNC(=O)C2CCCN(c3nnc(-n4c(C)ccc4C)s3)C2)c1OC (stereo unspecified)	.	.	-1.0%	.	-1.0%	.
O=C(CNC(=O)c1cccs1)OCc1c(F)cccc1Cl	-0.4%	.	15.1µM*	?	.	-1.3%
CCC(=O)NC1=C(Cl)C(=O)C(NC(=O)CC)=C(Cl)C1=O	2.9%	.	5.36µM*	0.8%	.	-3.7%
C=C/C1=C/Cc2ccccc2[C@H](C[N+](=O)[O-])C(C(C)=O)(C(=O)OC)C1 (stereo partly specified)	.	0.9%	.	.	-11.0%	.
Cc1cc(NC(=O)c2cccnc2Cl)ccc1NC(=O)c1cc2ccccc2o1	-3.6%	.	-6.5%	-21.3%	.	-4.6%
COc1cc(OC)cc(OC(=O)c2ccc3c(=O)n4c(nc3c2)CCC4)c1	2.8%	.	15.1µM*	3.5%	.	0.3%
O=C(N/N=C/c1ccccc1O)c1cccc(C(F)(F)F)c1	-25.2%	1.3%	?	?	-102.7%	-25.7%
CCOc1ccc(Nc2ncnc3c2nc2n3CCCCC2)cc1	.	.	-18.1%	.	.	.
COc1ccc(-n2c(=O)c3c(c4cc(OC)ccc4n3C)n(Cc3c(F)cccc3Cl)c2=O)cc1	.	.	0.3%	.	.	.
COc1cccc(N2CCN(C(=O)C3CCCN(S(=O)(=O)c4ccc(Br)s4)C3)CC2)c1 (stereo unspecified)	.	.	0.8%	.	-50.4%	.
O=C(CCC(=O)N1CCN(c2ccc(F)cc2)CC1)N1CCN(c2ccc(F)cc2)CC1	-4.2%	.	3.8%	-8.2%	.	-1.8%
Cc1csc(SCc2nnc(-c3ccccc3Br)o2)n1	1.41µM*	.	1.69µM*	?	.	1.78µM*
O=C(/C=C/c1ccco1)c1ccccc1O	-4.5%	-10.6%	10.7µM*	?	.	-3.5%
COc1cc(SC)ccc1C(=O)Nc1ccc2ncccc2c1	1.26µM*	.	0.757µM*	?	.	0.447µM*
Cc1ccc(C)c(-c2cc(C(=O)NNC(=S)NCC(C)C)c3ccccc3n2)c1	-2.8%	.	?	-2.7%	.	-4.5%
COc1ccc(-c2cn3c(C)c(C(=O)Nc4ccncc4)sc3n2)cc1	-4.1%	-1.1%	?	1.8%	-23.5%	-1.2%
N#C/C(=C\c1c[nH]c2ccccc12)C(=O)NCC1CCCO1 (stereo unspecified)	17.8%	-0.9%	16.9µM*	?	.	29.3%
O=C(Nc1cc2c(cc1Cl)OCCO2)c1ccco1	?	-3.3%	19µM*	24.8%	12.6µM*	?
